The campaign covered roughly 220,000 compounds. About 1,600 (0.73%) were called active.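 The calls were made as follows: active = mean inhibition across duplicate retests at 20 µM reaching about 50% (limit read from the data); inactive = the rest, inconclusive results apart.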 For the sample, actives were picked, then their nearest neighbours and some compounds at random.
Molecular target: Runt-related transcription factor 1 (Homo sapiens) + Core-binding factor subunit beta (Homo sapiens) (UniProt Q01196+Q13951)
Sequence (Q01196 whole entry, looked up): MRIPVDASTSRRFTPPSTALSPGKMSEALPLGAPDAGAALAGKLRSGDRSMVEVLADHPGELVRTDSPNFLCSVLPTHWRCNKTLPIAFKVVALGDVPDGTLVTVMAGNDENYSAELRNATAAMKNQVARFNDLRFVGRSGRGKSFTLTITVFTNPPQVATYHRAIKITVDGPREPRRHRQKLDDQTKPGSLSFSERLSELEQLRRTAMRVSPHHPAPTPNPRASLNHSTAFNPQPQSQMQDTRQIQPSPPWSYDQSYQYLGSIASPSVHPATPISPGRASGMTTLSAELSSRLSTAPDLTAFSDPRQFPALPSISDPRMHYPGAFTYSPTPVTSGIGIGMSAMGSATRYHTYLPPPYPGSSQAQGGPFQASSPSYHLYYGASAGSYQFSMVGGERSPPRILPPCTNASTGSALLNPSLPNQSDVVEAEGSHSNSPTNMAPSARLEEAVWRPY
Sequence (Q13951 whole entry, looked up): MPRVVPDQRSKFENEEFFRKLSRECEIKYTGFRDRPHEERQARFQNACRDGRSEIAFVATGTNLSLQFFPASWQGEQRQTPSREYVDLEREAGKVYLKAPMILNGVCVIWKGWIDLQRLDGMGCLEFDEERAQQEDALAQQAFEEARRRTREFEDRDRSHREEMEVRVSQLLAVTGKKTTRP
Test: inhibitors of RUNX1 Runt–CBFb-SMMHC binding, primary screen, biochemical, FRET, Cerulean-Runt, Venus-CBFb-SMMHC, uHTS (AID 1434);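 also: 0% = DMSO wells and 100% = wells with excess untagged CBFb-SMMHC; inhibitors lower the FRET ratio by blocking Runt binding to CBFb-SMMHC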
Conditions: Cerulean-Runt/Venus-CBFb-SMMHC FRET ratio 530/480, 1 h, at 20 µM, stronger effect = higher value

SMILES	inhibition	inhibition (retest duplicate average)
CCOC(=O)CNC(=O)CSc1nnc(-c2cccc(OC)c2)n1CC	60.6% (active)	67.7%
COc1ccc(/C=C2\SC(=S)N(CC(=O)NNC(=O)c3ccncc3)C2=O)cc1	-217% (inactive)	–
CCOC(=O)c1c(Cc2ccc(Cl)cc2)c[nH]c1C	-2.1% (inactive)	–
Cn1ncc(Br)c1C(=O)NCc1cccs1	-0.4% (inactive)	–
Cc1ccc(S(=O)(=O)NCCc2nnc3ccc(SCc4cccnc4)nn23)cc1	-6.7% (inactive)	–
O=c1c(-c2ccccc2)coc2cc(O)ccc12	-4.05% (inactive)	–
CCOC(=O)Cc1csc(SCc2cc(=O)oc3cc(O)ccc23)n1	121% (active)	114%
CCn1c(=N)c(C(=O)NCCCOC)cc2c(=O)n3cccc(C)c3nc21	58.1% (active)	72.9%
Cc1cc2c(cc1C)[n+](C)cn2CC(O)COCC1CC=CCC1 (stereo not drawn)	7.6% (inactive)	–
CCOC(=O)C1=C(c2ccccc2)NC(=S)NC1c1ccc(Cl)cc1 (stereo not drawn)	-1.3% (inactive)	–
COc1ccc(OC)c2[nH]c(=O)c(CCNC(=O)C(=O)c3c[nH]c4ccccc34)cc12	0.3% (inactive)	–
FC(F)(F)c1ccc(-n2cn[nH]c2=S)cc1	3.3% (inactive)	–
CCC(C)(C)n1nnnc1CN1CCN(c2nc3ccc(C)cc3cc2C#N)CC1	54% (active)	79.1%
CCc1ccc(CNC(=O)C2CC(=O)N(CCc3ccc(C)cc3)C2)cc1 (stereo not drawn)	-1.7% (inactive)	–
CC(C)(C)C(=O)Nc1c(Br)c(C2CC2)nn1-c1ccccc1	2.4% (inactive)	–
CC/C(=N\NC(=O)c1ccccc1Cl)c1ccc(Br)s1	-0.6% (inactive)	–
CC(=O)c1sc(NC(=O)CCCOc2ccccc2C)nc1C	0% (inactive)	–
COc1ccc(C(=O)N/N=C2\CCS(=O)(=O)c3ccc(F)cc32)cc1OC	-4.7% (inactive)	–
CCCC(=O)N1c2ccccc2NC2=C(C(=O)CCC2)C1c1ccc(F)cc1 (stereo not drawn)	-4.3% (inactive)	–
C/C(N)=C(/C#N)C(=O)COC(=O)CNS(=O)(=O)c1ccc(C)cc1	-1.2% (inactive)	–
O=[N+]([O-])c1cccc(-c2nnc3c4ccccc4c4ccccc4n23)c1	2.3% (inactive)	–
CCCCc1ccc(NC(=S)N2CCCC(CO)C2)cc1 (stereo not drawn)	-1.7% (inactive)	–

SMILES	inhibition	inhibition (retest duplicate average)
O=C(Oc1ccccc1)Oc1ccc2c(c1)oc(=O)c1ccccc12	-17.7% (inactive)	–
NC(=O)c1c(Nc2nc3c(F)cccc3s2)sc2c1CCCC2	104% (active)	175%
COc1ccc(/C=N/NC(=O)c2cccc(C(F)(F)F)c2)cc1	1.4% (inactive)	–
COc1cc(/C=N/NC(=S)Nc2cccnc2)cc(OC)c1O	3% (inactive)	–
CC(C)n1c(-c2ccncc2)n[nH]c1=S	-1.2% (inactive)	–
O=C(O)CCCCCCCCCC[n+]1ccccc1	-2.3% (inactive)	–
COCCCNC(=S)NCCNc1nc2cc(C)c(C)cc2cc1C#N	88.8% (active)	125%
N#Cc1c(C(F)(F)F)cc(-c2ccc(Cl)cc2)nc1SCC(=O)O	0.8% (inactive)	–
COc1ccc2c(CC(=O)OCC(=O)NC(N)=O)coc2c1	2.1% (inactive)	–
CCOc1ccc2nc(NCCNS(=O)(=O)c3ccccc3)c(C#N)cc2c1	34% (inactive)	–
Cn1c(CO)cnc1SCc1ccccc1	3.5% (inactive)	–
CC(=O)Nc1cc2ccc(OC(C)=O)cc2oc1=O	58.6% (active)	119%
CCO[C@H]1OC(C(=O)NCc2ccccc2)=C[C@@H](c2coc3ccccc3c2=O)[C@@H]1CCCO	-0.8% (inactive)	–
COc1ccc(OCCCn2cccc2/C=C2/C(=N)N3OC(C)=CC3=NC2=O)cc1	0.8% (inactive)	–
O=C(CNC(=O)c1ccc(-c2ccccc2)cc1)OCc1ccc(Cl)cc1	-1.6% (inactive)	–
CN(C)C(=O)c1nc2ccc(Cl)cn2c1CN1CCN(c2ncccn2)CC1	0.6% (inactive)	–
CCOC(=O)c1c(NC(=S)Nc2ccccc2C)sc2c1CCC2	4% (inactive)	–
Cc1cc(C)n(CC(C)NCc2c(C(=O)N3CCOCC3)nc3c(C)cccn23)n1 (stereo not drawn)	-0.8% (inactive)	–
COc1cccc2sc(Nc3nc(C)c(C(C)=O)s3)nc12	82.4% (active)	96.3%
O=C(Oc1cccnc1)c1cc2ccccc2oc1=O	-10.2% (inactive)	–
COc1ccc2nc(N3CCCC(O)C3)c(C#N)cc2c1 (stereo not drawn)	65% (active)	72.9%
Fc1cc(F)c2nc(Nc3nc4c(F)cccc4s3)sc2c1	4.2% (inactive)	–

SMILES	inhibition	inhibition (retest duplicate average)
CCCNC(=O)N1CCN(C(=O)NCCC)CC1	2.1% (inactive)	–
COc1ccc(O[C@H]2C=C[C@@H](c3ccccc3)O[C@@H]2CO/N=C/C[C@@H]2C=C[C@H](OC(C)=O)[C@@H](COC(C)=O)O2)cc1	-12.9% (inactive)	–
CN(C)c1ccnc2sc(C(=O)c3ccccc3)c(N)c12	39.2% (inactive)	–
CCCCNC(=O)CCNC(=O)c1ccc(C(C)(C)C)cc1	-0.2% (inactive)	–
CCOC(=O)c1c(NC(=O)NC(C)(C)C)sc2c1CCN(C)C2	10.7% (inactive)	–
N#Cc1c(C(F)(F)F)cc(-c2cccs2)nc1N1CCCCC1	82.5% (active)	79.2%
CCOc1ccccc1C1C(C(=O)OC)=CN(C)C=C1C(=O)OC	42% (inactive)	–
CSCCC(Nc1ccc(S(=O)(=O)N2CCOCC2)cc1[N+](=O)[O-])C(=O)OCC(=O)N(C(C)C)C(C)C (stereo not drawn)	-4.8% (inactive)	–
O=C(CSc1ncn[nH]1)Nc1nsc(-c2ccccc2)n1	3.7% (inactive)	–
COCc1ccc(C(=O)N2CCc3c([nH]c4ccccc34)C2c2ccccn2)s1 (stereo not drawn)	2.3% (inactive)	–
CC(C)CCNC(=O)C1CCC(CNc2c(N3CCC(C)CC3)c(=O)c2=O)CC1 (stereo not drawn)	-1.8% (inactive)	–
O=C(COC(=O)/C=C/c1ccc2c(c1)OCO2)NC1CCS(=O)(=O)C1 (stereo not drawn)	0.9% (inactive)	–
CCN1CCc2nc(NC(=O)c3cc(F)c(F)cc3Cl)sc2C1	52.5% (active)	76.5%
CCCCCCc1cc2cc(-c3nnc(-c4ccccc4)o3)c(=O)oc2cc1O	80.9% (active)	146%
CCCc1cc(=S)n2c([nH]c3ccccc32)c1C#N	81.2% (active)	153%
CCCCN(CCCC)CC(O)Cn1c2ccccc2c(=O)c2ccccc21 (stereo not drawn)	81% (active)	70.6%
O=c1c2c(nc3cc(-c4cccc(Cl)c4)[nH]n13)CCCC2	-1.8% (inactive)	–
CC(=O)c1cc(C#N)c(N2CCCCC2)nc1C	-1.4% (inactive)	–
CCN1C(=O)/C(=C\N2CCN(c3ccccc3)CC2)SC1=S	-1.5% (inactive)	–
CCOC(=O)C1CCN(C(=O)C2(NC(=O)Nc3cccc(F)c3)CCCCC2)CC1	-6.4% (inactive)	–

Reference: PubChem BioAssay AID1434 (Sanford-Burnham Center for Chemical Genomics, 2008)
